Measurements: PubChem BioAssay (NCATS)
Results filed as inconclusive are left out. Calls of active or inactive are those of the source. Unless noted, calls follow the shape of the dose curve; as a rule, active = well fitted curve in the direction sought with a large enough effect; inconclusive = small, poorly fitted or top-dose-only effect, or another doubt; inactive = no such curve, though single readings can be large; an effect the other way counts as inactive or inconclusive.

Tests used:
[1] = target: Alpha-galactosidase (Coffea arabica) (UniProt Q42656); experiment: Counterscreen for Glucocerebrosidase Inhibitors: qHTS Assay for Coffee Bean alpha-Galactosidase at pH 4.5 (AID 957);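 also: series mostly up to about 77 µM; plate controls were enzyme alone for no effect and no enzyme for full effect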
In short: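 AC50 values derive from Hill-equation modeling of concentration-response data, normalized to no-enzyme and full-activity controls. The pH 4.5 citrate assay used 2 nM coffee bean enzyme and 80 uM fluorogenic substrate for 20 min.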

[2] = target: Alpha-galactosidase (Coffea arabica) (UniProt Q42656); experiment: Counterscreen for Glucocerebrosidase Inhibitors: qHTS Assay for Coffee Bean alpha-Galactosidase at pH 5.9 (AID 998);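 also: plate controls were uninhibited enzyme for no effect and no-enzyme basal signal for full effect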
In short: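 Green coffee bean enzyme (2 nM final) was incubated with compounds (0.7 nM–77 uM) and 4-methylumbelliferyl alpha-D-galactopyranoside (80 uM) in citrate buffer pH 5.9, 20 min at room temperature. High-pH stop; fluorescence 365/440 nm; AC50 from Hill fits.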

[3] = Inducers of the Endoplasmic Reticulum Stress Response (ERSR) in human glioma: Validation (AID 504836); also: 0% is about no effect
In short: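 Stably transfected U87-MG human glioma cells carrying a GRP78-based luminescent sensor were seeded at 1000 cells/well, pin-dosed with compounds and incubated 16 h. Luciferase reagent was then added, and end-point luminescence was read after 10 min at room temperature.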

[4] = qHTS for Inhibitors of the Functional Ribonucleoprotein Complex (vRNP) of Lassa (LASV) Arenavirus: LASV Primary Screen - GLuc reporter signal (AID 1347082; calls by dose curve; tested in HEK293 reporter line; also: series mostly up to about 57 µM; % is scaled to controls: 0 for no effect and ±100 for the full control effect; nearly all actives have a fitted effect of over 60% in size)
[5] = qHTS for Inhibitors of the Functional Ribonucleoprotein Complex (vRNP) of Lassa (LASV) Arenavirus: Viability assay - alamar blue signal for LASV Primary Screen (AID 1347083; calls by dose curve; tested in HEK293 reporter line; also: series mostly up to about 57 µM; % is scaled to controls: 0 for no effect and ±100 for the full control effect; nearly all actives have a fitted effect of over 80% in size)
[6] = qHTS for Inhibitors of the Functional Ribonucleoprotein Complex (vRNP) of Lymphocytic Choriomeningitis Arenaviruses (LCMV): Viability assay - alamar blue signal for LCMV Primary Screen (AID 1347085; calls by dose curve; tested in HEK293 reporter line; also: series mostly up to about 57 µM; % is scaled to controls: 0 for no effect and ±100 for the full control effect; nearly all actives have a fitted effect of over 80% in size)
[7] = target: Nucleoprotein (Lymphocytic choriomeningitis virus (strain Armstrong)) (UniProt P09992); experiment: qHTS for Inhibitors of the Functional Ribonucleoprotein Complex (vRNP) of Lymphocytic Choriomeningitis Arenaviruses (LCMV): LCMV Primary Screen - GLuc reporter signal (AID 1347086; calls by dose curve; also: series mostly up to about 57 µM; % is scaled to controls: 0 for no effect and ±100 for the full control effect; nearly all actives have a fitted effect of over 70% in size)
[8] = target: Estrogen receptor (Homo sapiens) (UniProt P03372); experiment: qHTS assay for small molecule antagonists of estrogen receptor alpha signaling (AID 588513; active = well fitted curve in the direction sought with a large enough effect in the signal ratio, with a control signal flat, not every such curve was filed as active; the % refers to the signal ratio; also: % is scaled to controls: 0 for no effect and ±100 for the full control effect)
In short: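 Antagonist-mode qHTS in ER-alpha-UAS-bla HEK 293 cells: compound titration, 0.5nM estradiol for 18 h, CCF4 fluorescence, Hill-derived IC50.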

[9] = target: Estrogen receptor (Homo sapiens) (UniProt P03372); experiment: qHTS assay for small molecule agonists of estrogen receptor alpha signaling (AID 588514; calls by dose curve;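 also: 0% = vehicle only and 100% = reference agonist; nearly all actives have a fitted effect of over 70% in size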)
In short: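 Reporter-gene assay. […] controls beta-lactamase in HEK 293 GripTite cells; after 18 hrs with compound, CCF4 substrate is added for 2 hrs and fluorescence is read.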

[10] = target: Glucocorticoid receptor (Homo sapiens) (UniProt P04150); experiment: qHTS assay for small molecule agonists of glucocorticoid receptor signaling (AID 588532; active = well fitted curve in the direction sought with a large enough effect in the signal ratio, with a control signal flat; the % refers to the signal ratio;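 also: 100% = dexamethasone at 0.1 µM and 0% = DMSO only wells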); conditions: HeLa MMTV-bla, beta-lactamase ratio, agonist, 18 h; stronger effect = higher value; percent of dexamethasone control, DMSO zero
In short: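 Stimulation of a glucocorticoid response element-driven beta-lactamase gene was measured in HeLa cells. Responses were scaled between DMSO basal and 0.1 uM dexamethasone, then fitted for half-maximal stimulation.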

[11] = target: Glucocorticoid receptor (Homo sapiens) (UniProt P04150); experiment: qHTS assay for small molecule antagonists of glucocorticoid receptor signaling (AID 588533; active = well fitted inhibition curve with a large enough effect in the signal ratio, with a control signal flat, not every such curve was filed as active; the % refers to the signal ratio;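 also: cells stimulated with 2 nM dexamethasone as agonist; % is scaled to controls: 0 for no effect and ±100 for the full control effect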)
In short: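 Antagonist-mode qHTS: compound titrations added to GRE-bla HeLa cells, then dexamethasone 2 nM final; 18 h, 37 C. CCF4 FRET fluorescence normalized to dexamethasone and DMSO; IC50 from Hill fit.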

[12] = target: Peroxisome proliferator-activated receptor delta (Homo sapiens) (UniProt Q03181); experiment: qHTS assay for small molecule agonists of peroxisome proliferator-activated receptor delta signaling (AID 588534; calls by dose curve;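 also: 0% = DMSO basal wells and 100% = positive control agonist at 10 µM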)
In short: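 Reporter cells were plated and held 5 hrs at 37 C before compounds were added. After 18 hrs at 37 C, CCF4 dye was loaded for 2 hrs at RT and fluorescence measured.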

[13] = qHTS assay for small molecule antagonists of peroxisome proliferator-activated receptor delta signaling (AID 588535; active = well fitted inhibition curve with a large enough effect in the signal ratio, with a control signal flat, not every such curve was filed as active; the % refers to the signal ratio;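 as to max response: cells co-treated with a PPAR-delta agonist as stimulator during compound exposure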); conditions: HEK293T PPARd-UAS-bla, beta-lactamase FRET ratio, 18 h; 460 nm channel
In short: (§1)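 GeneBLAzer PPAR-delta-UAS-bla HEK293T cells in medium with 2% charcoal/dextran FBS were preincubated 5 hrs at 37 C, then given compounds, incubated 18 hrs at 37 C, and read by CCF4 beta-lactamase fluorescence; IC50 from Hill fits.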

[14] = target: Peroxisome proliferator-activated receptor delta (Homo sapiens) (UniProt Q03181); experiment: as above
In short: as §1

[15] = target: Peroxisome proliferator-activated receptor gamma (Homo sapiens) (UniProt P37231); experiment: qHTS assay for small molecule agonists of peroxisome proliferator-activated receptor gamma signaling (AID 588536; active = well fitted curve in the direction sought with a large enough effect in the signal ratio, with a control signal flat, not every such curve was filed as active; the % refers to the signal ratio;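 also: 0% = DMSO basal wells and 100% = rosiglitazone at 2 µM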)
In short: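 HEK293 UAS-bla reporter line, 1% charcoal/dextran FBS; titration, 16 h, 37 C; CCF4 loading 2 h RT; fluorescence 460/530 nm. Normalized to rosiglitazone 2 uM = 100%, DMSO = 0%.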

[16] = target: Peroxisome proliferator-activated receptor gamma (Homo sapiens) (UniProt P37231); experiment: qHTS assay for small molecule antagonists of peroxisome proliferator-activated receptor gamma signaling (AID 588537; active = well fitted inhibition curve with a large enough effect in the signal ratio, with a control signal flat, not every such curve was filed as active; the % refers to the signal ratio;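 also: reporter cells co-stimulated with 50 nM rosiglitazone agonist during compound treatment; % of control where 0% means no effect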)
In short: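 PPAR-gamma-UAS-bla HEK293 cells (3000/well, 1% charcoal/dextran-stripped FBS) were preincubated 6-6.5 h at 37 C, given titrated compounds, then stimulated with 50 nM rosiglitazone for 16 h. Beta-lactamase activity was read with CCF4 dye; IC50 came from Hill fits.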

[17] = qHTS assay for small molecule agonists of retinoid X receptor alpha signaling (AID 588544; calls by dose curve;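 as to activation: 0% = DMSO basal wells and 100% = reference agonist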); conditions: HEK293T RXRa-UAS-bla, beta-lactamase reporter, 18 h; 530 nm emission
[18] = target: Retinoic acid receptor RXR-alpha (Homo sapiens) (UniProt P19793); experiment: as above
[19] = target: Thyroid hormone receptor beta (Homo sapiens) (UniProt P10828); experiment: qHTS assay for small molecule agonists of thyroid hormone receptor beta signaling (AID 588545; calls by dose curve)
In short: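 In this cell-based screen, titrated compounds act on HEK 293 cells held in medium with 2% charcoal/dextran FBS, NEAA and pyruvate for 18 hrs at 37 C. Responses are expressed relative to T3 (10 nM) as 100% and basal DMSO as 0%.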

[20] = qHTS assay for small molecule antagonists of retinoid X receptor alpha signaling (AID 588546; active = well fitted inhibition curve with a large enough effect in the signal ratio, with a control signal flat, not every such curve was filed as active; the % refers to the signal ratio;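 also: cells stimulated with 9-cis-retinoic acid as agonist; % is scaled to controls: 0 for no effect and ±100 for the full control effect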); conditions: HEK293T RXRa-UAS-bla, beta-lactamase ratio, antagonist mode; measured here: W530 green channel, cytotoxicity proxy
In short: (§2)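 Beta-lactamase reporter inhibition, read as CCF4 fluorescence ratio (ex 405, em 460/530 nm) after 2 h at RT. HEK293T UAS-bla cells, 2500/well, were stimulated with 9-cis-RA at 500 or 100 nM final alongside test compound for 18 h at 37 C.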

[21] = target: Retinoic acid receptor RXR-alpha (Homo sapiens) (UniProt P19793); experiment: as above; conditions: HEK293T RXRa-UAS-bla, beta-lactamase ratio, antagonist mode
In short: as §2

[22] = target: Thyroid hormone receptor beta (Homo sapiens) (UniProt P10828); experiment: qHTS assay for small molecule antagonists of thyroid hormone receptor beta signaling (AID 588547; active = well fitted inhibition curve with a large enough effect in the signal ratio, with a control signal flat, not every such curve was filed as active; the % refers to the signal ratio;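 also: cells stimulated with 0.4 nM T3 agonist during compound exposure; series mostly up to about 77 µM; % is scaled to controls: 0 for no effect and ±100 for the full control effect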); conditions: TR-UAS-bla HEK293, beta-lactamase ratio, antagonist mode, 18 h
In short: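 TR-UAS-bla GripTite HEK293 cells in 2% charcoal/dextran FBS medium were preincubated 4 h at 37 C, given compound (0.59 nM to 92 uM) plus 0.4 nM T3 (final) for 18 h, then CCF4 for 2 h at RT; Hill fit gave IC50.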

[23] = qHTS assay for small molecule agonists of the antioxidant response element (ARE) signaling pathway (AID 651741; active = well fitted activation curve with a large enough effect in the signal ratio; the % refers to the signal ratio; also: % of control where 0% means no effect)
In short: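 ARE-bla HepG2 cells (beta-lactamase reporter under ARE control) were plated at 2,000 cells/well, preincubated 5 h at 37 C/5% CO2, then treated with DMSO-dissolved compounds for 16 h at 37 C; LiveBLAzer B/G FRET substrate added, fluorescence read after 2 h at room temperature.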

[24] = qHTS assay for small molecule activators of the p53 signaling pathway (AID 651743; active = well fitted activation curve with a large enough effect in the signal ratio, not every such curve was filed as active; the % refers to the signal ratio; also: series mostly up to about 92 µM; % of control where 0% means no effect); conditions: HCT-116 p53RE-bla, beta-lactamase FRET ratio, 16 h; activation: stronger effect = higher value
In short: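 p53RE-bla HCT-116 cells with a stably integrated beta-lactamase reporter under p53 response elements were plated, rested 5 hours at 37 C/5% CO2, then exposed to compounds in DMSO for 16 hours at 37 C. LiveBLAzer B/G FRET substrate was read after 2 hours at room temperature.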

[25] = qHTS assay for environmental chemicals that activate the Aryl hydrocarbon Receptor (AhR) signaling pathway (AID 651777); conditions: 1A2-DRE human hepatoma cells, luciferase, 24 h; activation: stronger effect = higher value; also: % of control where 0% means no effect; nearly all actives have a fitted effect of over 15% in size
In short: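 Measured luciferase activity, read 30 min after One-Glo addition at room temperature, from human hepatoma cells bearing a dioxin response element–CYP1A2 promoter reporter and exposed to compound for 24 hr at 37 C.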

[26] = target: Peroxisome proliferator-activated receptor alpha (Homo sapiens) (UniProt Q07869); experiment: qHTS assay for small molecule agonists of the peroxisome proliferator-activated receptor alpha (PPARalpha) signaling pathway (AID 651778); conditions: PathHunter PPARalpha complementation, chemiluminescence, 6 h; stronger effect = higher value; also: % of control where 0% means no effect
In short: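 Cells plated at 2,000/well and held overnight at 37 C, 5% CO2, then compound added by pin tool for 6 hr; after PathHunter detection reagent and 60 min at room temperature, chemiluminescence from enzyme complementation was read.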

[27] = qHTS assay for small molecule agonists of the antioxidant response element (ARE) signaling pathway measured by Nrf2-dependant transcriptional activity (AID 720636; active = well fitted curve in the direction sought with a large enough effect in the repeat runs; an effect the other way counts as inactive or inconclusive;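 also: HepG2 cells with an ARE-driven luciferase reporter; % of control where 0% means no effect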)
In short: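 In HepG2 cells engineered with an Nrf2-responsive luciferase gene, ARE induction was quantified as luminescence after 16 hr compound treatment at 37 C.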

[28] = qHTS assay for small molecule agonists of the antioxidant response element (ARE) signaling pathway measured by Nrf2-dependant transcriptional activity - cell viability counter screen (AID 720653; active = well fitted curve in the direction sought with a large enough effect in the repeat runs; an effect the other way counts as inactive or inconclusive; also: % is scaled to controls: 0 for no effect and ±100 for the full control effect); conditions: ARE-bla HepG2 viability, CellTiter-Glo ATP luminescence, 16 h; max response: stronger effect = lower value
In short: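 ARE-bla HepG2 cells (2,000/well) rested 5 hrs at 37C/5% CO2, then exposed to compounds in DMSO for 16 hrs. Viability was read in the same wells as intracellular ATP by luminescence, 30 min at room temperature after reagent addition.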

[29] = qHTS assay for cell viability of HEK293 cells (AID 743288); conditions: ATP luminescence (CellTiter-Glo), 18 h; max response: stronger effect = lower value; also: % is scaled to controls: 0 for no effect and ±100 for the full control effect; nearly all actives have a fitted effect of over 50% in size
In short: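 Luminescent ATP quantitation served as the viability read-out. Cells (parental HEK293, 2,000/well) received compounds after at least 5 h at 37 C and were exposed for 18 h before a 30 min room-temperature reagent step.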

[30] = qHTS assay for cell viability of the p53RE-bla HCT-116 cell line (AID 743292); also: % is scaled to controls: 0 for no effect and ±100 for the full control effect; nearly all actives have a fitted effect of over 55% in size
In short: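 Intracellular ATP of p53RE-bla HCT-116 cells measured by luciferase luminescence following 16 h compound incubation at 37 C; DMSO-only wells served as vehicle controls.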

[31] = target: Nuclear receptor subfamily 1 group I member 2 (Rattus norvegicus) (UniProt Q9R1A7); experiment: qHTS assay for small molecule activators of the rat pregnane X receptor (rPXR) signaling pathway (AID 651751; call rule not given here; also: 0% is about no effect); conditions: rPXR reporter cells, luciferase (One-Glo), 24 h
[32] = qHTS assay for small molecule activators of the human pregnane X receptor (PXR) signaling pathway (AID 720659; call rule not given here; also: 0% is about no effect)

Nucleoprotein (Lymphocytic choriomeningitis virus (strain Armstrong)), sequence (P09992 whole entry, looked up): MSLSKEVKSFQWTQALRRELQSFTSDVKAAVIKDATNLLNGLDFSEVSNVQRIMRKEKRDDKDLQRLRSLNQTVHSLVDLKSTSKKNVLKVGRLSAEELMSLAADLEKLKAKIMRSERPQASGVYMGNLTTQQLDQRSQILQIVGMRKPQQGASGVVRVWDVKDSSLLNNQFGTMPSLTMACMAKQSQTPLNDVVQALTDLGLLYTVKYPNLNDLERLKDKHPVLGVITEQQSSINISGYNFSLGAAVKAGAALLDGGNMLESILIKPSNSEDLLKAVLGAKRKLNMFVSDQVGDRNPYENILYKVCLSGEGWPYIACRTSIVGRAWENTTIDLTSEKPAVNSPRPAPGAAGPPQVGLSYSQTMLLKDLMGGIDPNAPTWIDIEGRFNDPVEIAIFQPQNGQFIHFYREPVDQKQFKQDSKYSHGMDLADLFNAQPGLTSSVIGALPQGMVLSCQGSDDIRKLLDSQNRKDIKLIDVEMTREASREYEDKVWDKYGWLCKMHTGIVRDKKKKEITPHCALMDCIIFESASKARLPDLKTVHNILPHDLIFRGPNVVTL
Alpha-galactosidase (Coffea arabica), sequence (Q42656 whole entry, looked up): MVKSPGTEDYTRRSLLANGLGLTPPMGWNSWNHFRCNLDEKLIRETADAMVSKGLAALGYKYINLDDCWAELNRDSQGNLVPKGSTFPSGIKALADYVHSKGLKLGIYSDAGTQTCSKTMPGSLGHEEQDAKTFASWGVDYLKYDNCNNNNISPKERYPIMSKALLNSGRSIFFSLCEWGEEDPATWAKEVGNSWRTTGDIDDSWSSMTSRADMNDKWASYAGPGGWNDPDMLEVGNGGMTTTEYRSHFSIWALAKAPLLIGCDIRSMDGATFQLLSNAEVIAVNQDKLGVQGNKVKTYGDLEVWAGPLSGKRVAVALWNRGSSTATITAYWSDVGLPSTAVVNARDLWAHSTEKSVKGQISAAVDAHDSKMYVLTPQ
Glucocorticoid receptor (Homo sapiens), sequence (P04150 whole entry, looked up): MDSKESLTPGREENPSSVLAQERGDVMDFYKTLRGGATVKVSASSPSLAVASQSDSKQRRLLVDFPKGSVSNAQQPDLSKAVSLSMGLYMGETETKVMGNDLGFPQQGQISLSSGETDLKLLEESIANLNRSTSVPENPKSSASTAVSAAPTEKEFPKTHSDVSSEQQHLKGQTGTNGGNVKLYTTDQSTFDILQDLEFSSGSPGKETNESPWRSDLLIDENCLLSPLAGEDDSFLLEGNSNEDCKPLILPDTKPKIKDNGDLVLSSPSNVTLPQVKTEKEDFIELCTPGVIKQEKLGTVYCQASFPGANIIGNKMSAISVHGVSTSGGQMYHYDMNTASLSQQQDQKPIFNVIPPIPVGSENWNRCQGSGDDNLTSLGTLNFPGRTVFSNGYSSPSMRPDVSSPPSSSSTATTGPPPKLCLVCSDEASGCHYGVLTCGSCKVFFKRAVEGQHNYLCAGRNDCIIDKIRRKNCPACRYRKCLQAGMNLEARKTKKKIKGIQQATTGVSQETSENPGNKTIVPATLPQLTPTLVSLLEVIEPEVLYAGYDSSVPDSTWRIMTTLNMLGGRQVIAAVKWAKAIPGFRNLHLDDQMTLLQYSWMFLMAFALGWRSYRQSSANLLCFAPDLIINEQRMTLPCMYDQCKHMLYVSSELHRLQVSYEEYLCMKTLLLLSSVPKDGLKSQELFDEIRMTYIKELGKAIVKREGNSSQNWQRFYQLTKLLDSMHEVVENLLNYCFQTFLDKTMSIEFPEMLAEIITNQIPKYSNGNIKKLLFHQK
Retinoic acid receptor RXR-alpha (Homo sapiens), sequence (P19793 whole entry, looked up): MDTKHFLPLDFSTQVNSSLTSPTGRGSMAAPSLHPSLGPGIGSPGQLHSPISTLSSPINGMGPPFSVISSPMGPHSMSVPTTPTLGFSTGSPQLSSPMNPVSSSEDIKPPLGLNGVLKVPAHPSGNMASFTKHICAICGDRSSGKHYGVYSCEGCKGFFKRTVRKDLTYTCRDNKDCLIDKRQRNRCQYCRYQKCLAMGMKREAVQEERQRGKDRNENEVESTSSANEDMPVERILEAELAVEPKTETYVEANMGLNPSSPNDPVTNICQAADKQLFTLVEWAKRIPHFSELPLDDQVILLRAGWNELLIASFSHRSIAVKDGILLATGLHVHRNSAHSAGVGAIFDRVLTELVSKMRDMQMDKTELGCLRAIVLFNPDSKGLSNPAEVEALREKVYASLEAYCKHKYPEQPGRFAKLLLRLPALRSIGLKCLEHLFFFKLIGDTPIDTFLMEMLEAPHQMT
Thyroid hormone receptor beta (Homo sapiens), sequence (P10828 whole entry, looked up): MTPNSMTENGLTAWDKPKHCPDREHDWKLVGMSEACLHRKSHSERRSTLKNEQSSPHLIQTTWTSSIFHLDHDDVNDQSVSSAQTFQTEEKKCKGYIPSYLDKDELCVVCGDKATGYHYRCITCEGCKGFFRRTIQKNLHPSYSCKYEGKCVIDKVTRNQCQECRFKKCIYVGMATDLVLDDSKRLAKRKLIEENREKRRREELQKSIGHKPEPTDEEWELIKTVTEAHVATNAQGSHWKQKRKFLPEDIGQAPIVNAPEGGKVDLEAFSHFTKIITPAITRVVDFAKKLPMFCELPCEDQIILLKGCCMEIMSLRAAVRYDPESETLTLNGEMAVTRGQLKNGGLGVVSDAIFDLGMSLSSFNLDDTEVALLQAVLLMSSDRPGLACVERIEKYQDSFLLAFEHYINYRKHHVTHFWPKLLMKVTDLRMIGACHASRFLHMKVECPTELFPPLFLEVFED
Estrogen receptor (Homo sapiens), sequence (P03372 whole entry, looked up): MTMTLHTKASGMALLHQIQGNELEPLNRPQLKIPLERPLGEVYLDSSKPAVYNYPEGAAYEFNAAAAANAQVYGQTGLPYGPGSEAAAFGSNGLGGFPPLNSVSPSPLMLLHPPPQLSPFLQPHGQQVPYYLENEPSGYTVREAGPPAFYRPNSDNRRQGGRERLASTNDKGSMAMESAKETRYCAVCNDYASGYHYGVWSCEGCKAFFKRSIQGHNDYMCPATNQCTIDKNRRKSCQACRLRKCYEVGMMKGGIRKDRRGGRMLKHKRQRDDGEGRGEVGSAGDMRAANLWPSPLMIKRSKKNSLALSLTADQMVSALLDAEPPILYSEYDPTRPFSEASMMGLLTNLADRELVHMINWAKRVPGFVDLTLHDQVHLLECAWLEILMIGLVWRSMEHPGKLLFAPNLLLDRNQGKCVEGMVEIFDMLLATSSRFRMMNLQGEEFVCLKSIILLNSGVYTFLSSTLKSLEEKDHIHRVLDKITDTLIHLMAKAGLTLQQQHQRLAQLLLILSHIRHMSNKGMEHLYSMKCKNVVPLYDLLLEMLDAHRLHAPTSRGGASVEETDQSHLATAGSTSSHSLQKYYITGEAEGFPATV
Peroxisome proliferator-activated receptor gamma (Homo sapiens), sequence (P37231 whole entry, looked up): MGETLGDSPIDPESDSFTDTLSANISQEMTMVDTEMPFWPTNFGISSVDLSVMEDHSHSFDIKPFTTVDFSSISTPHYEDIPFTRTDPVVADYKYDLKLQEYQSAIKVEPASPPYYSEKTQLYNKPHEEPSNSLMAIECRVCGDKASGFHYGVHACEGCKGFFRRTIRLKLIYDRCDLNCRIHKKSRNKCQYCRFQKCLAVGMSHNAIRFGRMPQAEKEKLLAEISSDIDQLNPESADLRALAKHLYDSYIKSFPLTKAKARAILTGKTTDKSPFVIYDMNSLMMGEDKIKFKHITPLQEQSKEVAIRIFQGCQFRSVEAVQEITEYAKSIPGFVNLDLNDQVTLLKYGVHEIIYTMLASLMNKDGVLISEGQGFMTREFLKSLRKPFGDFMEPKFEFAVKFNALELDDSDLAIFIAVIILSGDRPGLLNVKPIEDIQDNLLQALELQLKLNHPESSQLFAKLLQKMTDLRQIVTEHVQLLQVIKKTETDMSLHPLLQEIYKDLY
Peroxisome proliferator-activated receptor delta (Homo sapiens), sequence (Q03181 whole entry, looked up): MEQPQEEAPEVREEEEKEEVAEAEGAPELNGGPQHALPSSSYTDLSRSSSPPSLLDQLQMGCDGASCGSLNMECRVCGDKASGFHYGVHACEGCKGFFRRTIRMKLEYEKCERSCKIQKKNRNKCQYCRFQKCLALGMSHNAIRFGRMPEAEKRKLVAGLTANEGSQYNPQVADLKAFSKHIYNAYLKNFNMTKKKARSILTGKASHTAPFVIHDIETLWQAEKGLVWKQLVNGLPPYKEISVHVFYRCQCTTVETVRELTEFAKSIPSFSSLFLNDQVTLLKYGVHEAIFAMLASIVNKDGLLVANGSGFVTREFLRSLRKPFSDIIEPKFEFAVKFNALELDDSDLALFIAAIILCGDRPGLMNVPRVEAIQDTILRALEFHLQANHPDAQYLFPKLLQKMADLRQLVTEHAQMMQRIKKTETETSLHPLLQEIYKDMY
Peroxisome proliferator-activated receptor alpha (Homo sapiens), sequence (Q07869 whole entry, looked up): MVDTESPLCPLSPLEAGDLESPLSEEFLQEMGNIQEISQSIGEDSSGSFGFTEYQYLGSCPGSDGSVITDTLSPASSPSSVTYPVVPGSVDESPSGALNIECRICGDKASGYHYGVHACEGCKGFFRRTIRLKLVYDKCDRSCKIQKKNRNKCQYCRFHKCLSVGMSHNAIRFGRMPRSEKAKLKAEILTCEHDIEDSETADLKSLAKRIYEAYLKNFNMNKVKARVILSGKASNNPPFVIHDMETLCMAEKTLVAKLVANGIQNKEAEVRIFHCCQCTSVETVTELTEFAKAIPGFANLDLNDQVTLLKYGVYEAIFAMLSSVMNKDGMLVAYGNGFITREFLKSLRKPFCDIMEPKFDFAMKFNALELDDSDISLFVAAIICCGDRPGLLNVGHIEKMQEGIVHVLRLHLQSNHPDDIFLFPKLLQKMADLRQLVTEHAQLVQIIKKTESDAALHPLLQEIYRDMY

N=C(N)SCCc1ccc(CCSC(=N)N)cc1
inactive: outcome [1] | outcome [2] | outcome [3] | Potency [4] | Potency [5] | Potency [6] | Potency [7]

NCCCCC(=O)O
inactive: outcome [1] | outcome [2] | outcome [3] | Potency [4] | Potency [5] | Potency [6] | Potency [7]

C[C@H]1O[C@H](OC2[C@@H](O)[C@@H](O)C(O)[C@H](O)[C@H]2O)[C@@H](N)C[C@@H]1N=C(N)C(=O)O (stereo partly drawn)
-7.18%: max response [17]
inactive: Potency [8] | Potency [9] | activation [10] -3.89% | Potency [11] | Potency [12] | outcome [14] | outcome [15] | Potency [16] | outcome [18] | Potency [19] | max response [21] -1.33% | activity change % (negative = inhibition) [22] 1.51% | Potency [23] | activation [24] 0.472% | activation [25] -0.0561% | max response [26] -0.85% | Potency [27] | max response [28] 3.51% | max response [29] 0.169% | outcome [30] | Potency [4] | Potency [5] | Potency [6] | Potency [7] | max response [31] -0.488% | outcome [32]
-6.74%: max response [20]
-16.5%: max response [13]
